Measurements: PubChem BioAssay (NCI)
This is part of a sample that, as a whole, favours compounds with a hit. Of some 83,000 tested, about 20% had one in any assay.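 How to read the values: 0–100, growth inhibition (40 = 60% inhibited); 0, no net growth; -100 to 0, cell death (-40 = 40% of starting cells died; -100 = all dead).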 Unmarked numbers belong to inactive results. The source made the active and inactive calls. How the source made its calls: active means growth percent below 10; inactive means the rest.

Experiments:
Assay in all cases: NCI-60 one-dose screen, 48 h (100 = growth as untreated, 0 = no growth, -100 = all killed)
Conditions in all cases: 10 µM unless noted
DU-145 prostate = tested on: DU-145 prostate
K-562 leukemia = tested on: K-562 leukemia
MALME-3M melanoma = tested on: MALME-3M melanoma
MDA-MB-231 breast = tested on: MDA-MB-231 breast
RXF 393 renal = tested on: RXF 393 renal
SF-268 CNS = tested on: SF-268 CNS
SF-295 CNS = tested on: SF-295 CNS
SF-539 CNS = tested on: SF-539 CNS
UACC-257 melanoma = tested on: UACC-257 melanoma
HCT-15 colon = tested on: HCT-15 colon
HT29 colon = tested on: HT29 colon
SNB-75 CNS = tested on: SNB-75 CNS
SNB-19 CNS = tested on: SNB-19 CNS
U251 CNS = tested on: U251 CNS
PC-3 prostate = tested on: PC-3 prostate
SK-MEL-5 melanoma = tested on: SK-MEL-5 melanoma
UACC-62 melanoma = tested on: UACC-62 melanoma
LOX IMVI melanoma = tested on: LOX IMVI melanoma
SK-MEL-28 melanoma = tested on: SK-MEL-28 melanoma

Row | Structure (SMILES) | growth (DU-145 prostate) | growth (K-562 leukemia) | growth (MALME-3M melanoma) | growth (MDA-MB-231 breast) | growth (RXF 393 renal) | growth (SF-268 CNS) | growth (SF-295 CNS) | growth (SF-539 CNS) | growth (UACC-257 melanoma) | growth (HCT-15 colon) | growth (HT29 colon) | growth (SNB-75 CNS) | growth (SNB-19 CNS) | growth (U251 CNS) | growth (PC-3 prostate) | growth (SK-MEL-5 melanoma) | growth (UACC-62 melanoma) | growth (LOX IMVI melanoma) | growth (SK-MEL-28 melanoma)
1 | COc1cc(C(=O)c2cc(C)c3[nH]c4ccc(Cl)cc4c3c2C)cc(OC)c1OC | -19.7% (active) | 13.6% | 27.9% | 22.1% | 36.6% | 25.5% | 4.51% (active) | -10.1% (active) | 68% | 7.42% (active) | 18.6% | 22.9% | 35.6% | 20% | 27.3% | -55.8% (active) | 42.6% | 8.56% (active) | 53.6%
2 | CN(C)CCCn1c(=O)c2ccccc2c2ccccc21 | 44.1% | 88.1% | 100% | 67% | 74.7% | 68.2% | 83.3% | 85.6% | 93.8% | 64.7% | 50% | 85.9% | 73.4% | 87.9% | 70% | 79.7% | 82.2% | 56.5% | 103%
3 | CC(C)(C)OC(=O)Nc1ccc2c(c1)C(NC(=O)Nc1cccc(C#N)c1)CC(C)(C)O2 (stereo not drawn) | 71.6% | 23.3% | 39% | 68.8% | 72.4% | 53.4% | 31.9% | 66.8% | 27.2% | 34.2% | 55% | 71.8% | 52.4% | 32.7% | 30.5% | – | 34.6% | 26.9% | 74.7%
4 | N#Cc1c(-c2ccccc2)cc(-c2ccc(Nc3nc(Nc4ccc(F)cc4)nc(Nc4ccc(F)cc4)n3)cc2)nc1N | 106% | 88.8% | 80.6% | 73.2% | 53.6% | 96.1% | 65% | 94.5% | 104% | 100% | 94.1% | 87.1% | 91.7% | 92% | 75.8% | 92% | 98.6% | 95.5% | 90.1%
5 | Nc1n[nH]c(-c2cc(Cl)ccc2O)c1-c1ccccc1 | 106% | 67.9% | 82.2% | 78% | 86.4% | 92.3% | 102% | 94.6% | 98.5% | 78.5% | 102% | 86% | 102% | 89.2% | 81% | – | 66.6% | 79.6% | 122%
6 | O=S(=O)(Nc1cccc(Cl)c1)c1ccc(-c2cnc(C3CC3)o2)cc1 | 20.4% | 9.52% (active) | 58.2% | 23.3% | 13.8% | 51% | 15.5% | -0.0211% (active) | 63.8% | 23.9% | 3.59% (active) | -25.8% (active) | 24.1% | 22.9% | 26.3% | 16.4% | 29.2% | 35.4% | 68.4%
7 | Cc1cc(NCCCCNc2ccnc3cc(Cl)ccc23)nc(Nc2ccc(C(=O)N3CCCC3)cc2)n1 | 48.3% | -24.6% (active) | -70.4% (active) | -22.2% (active) | 32.4% | 15.7% | 3.67% (active) | -68.6% (active) | -70.6% (active) | 7.18% (active) | -2.28% (active) | -9.47% (active) | 30.5% | -7.46% (active) | 35.6% | -100% (active) | -33.6% (active) | -90.9% (active) | -72.8% (active)
8 | O=C(/C=C/c1cccc(O)c1)c1cccc(-n2cc(-c3ccc4ccccc4c3)[nH]c2=O)c1 | -17.3% (active) | -40.4% (active) | -6.88% (active) | 14.7% | 29.8% | -6.97% (active) | 6.57% (active) | -88.3% (active) | 99.6% | 2.35% (active) | -72.7% (active) | 4.8% (active) | -43.2% (active) | -86.6% (active) | 5.01% (active) | – | 11.4% | -78.2% (active) | 42.9%
9 | NC(=N\N=C/c1cccc([N+](=O)[O-])c1)/C(N)=N\N=C/c1cccc([N+](=O)[O-])c1 | 58.1% | 36.1% | 81.4% | 93.4% | 72.9% | 65.9% | 92.9% | 89.1% | 85.6% | 51.9% | 99.3% | 35.1% | 105% | 76.6% | 72.2% | 58.2% | 65% | 82% | 77.9%
